Our source for the outcome and AC50 values is PubChem BioAssay (EPA / NIEHS).

Where “and” joins values, the source holds several entries; their conditions need not be identical. Equal entries are not always repeated. Inconclusive results are not listed. More than one record can exist for a structure, and the calls need not agree. Calls of active or inactive are those of the source. Rule for the calls, unless noted: active = hit-call score of the fitted dose curve at least 0.9, where 1 is the maximum; inactive = score below 0.9.

For assay [1], the target named is human Vitamin D Receptor (VDR), VDR (gene 7421) (UniProt P11473). In words: ATG_VDR_TRANS: Attagene TRANS-FACTORIAL HepG2 Assay for human Vitamin D Receptor (VDR) (AID 2283022; active = hit-call score of the fitted dose curve at least 0.9, where 1 is the maximum). In short, it runs like this:
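RT-PCR/capillary electrophoresis read-out of reporter mRNA induction in transiently transfected HepG2; 24 h dosing; chimeric NR-Gal4 (TRANS format); gain-of-signal fit against DMSO baseline.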

Assay [2] in a line: BSK_3C_SRB: Viability Assessment in the BioMAP Diversity Plus: 3C Assay (AID 2283023).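 Note: fitted both ways against DMSO so a hit may be signal rise or drop.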 Conditions: primary human endothelial cells (HUVEC). In short, it runs like this: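 HUVEC, 24 h post-dose; 10% TCA fix, 0.1% SRB stain, A560 nm. Bidirectional curve fit vs DMSO negative control.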
Read-out in assay [3]: Matrix Metallopeptidase 1 (MMP1), MMP1 (gene 4312)
Put plainly: BSK_BE3C_MMP1: BioMAP Diversity Plus: BE3C Assay for Matrix Metallopeptidase 1 (MMP1) Biomarker Activity (AID 2283024). The conditions noted are these: primary human bronchial epithelial cells; actives raise or lower the signal. In short, it runs like this:
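Primary human bronchial epithelial cells were dosed with test chemicals, and MMP1 levels were measured by ELISA 24 h later. Data were fitted bidirectionally against DMSO as the negative control and activity baseline.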

Assay [4] in a line: BSK_3C_Vis: BioMAP Diversity Plus: 3C Assay for Morphology Visualization (AID 2283025).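 Note: fitted both ways so gain or loss versus DMSO counts.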 The conditions noted are these: primary human endothelial cells (HUVEC). In short, it runs like this: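 Human umbilical vein endothelial cells in the 3C system were imaged by light microscopy 24 h after chemical dosing to record cell morphology. Activity was fitted bidirectionally against DMSO as negative control and baseline; the endpoint serves as a background control.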

Read-out in assay [5]: Pselectin, SELP (gene 6403)
In words: BSK_4H_Pselectin: BioMAP Diversity Plus: 4H Assay for Pselectin Biomarker Activity (AID 2283026). Conditions: primary human endothelial cells (HUVEC); actives raise or lower the signal. In short, it runs like this:
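Primary human umbilical vein endothelial cells were exposed to test chemical for 24 h, then cell-surface P-selectin was quantified by ELISA. Activity was fitted bidirectionally against DMSO as negative control and baseline.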

The nature of assay [6]: BSK_4H_SRB: Viability Assessment in the BioMAP Diversity Plus: 4H Assay (AID 2283027).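 For AC50: curves fitted both ways versus DMSO so AC50 may be loss or gain.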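 Note: cells exposed to compound for 24 h before staining.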 Conditions: primary human endothelial cells (HUVEC). In short, it runs like this:
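Human umbilical vein endothelial cells, 24 h after chemical dosing; total protein measured by 0.1% sulforhodamine B staining after 10% TCA fixation, read at 560 nm. Bidirectional fitting against DMSO.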

The nature of assay [7]: BSK_BE3C_SRB: Viability Assessment in the BioMAP Diversity Plus: BE3C Assay (AID 2283028).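 For AC50: fitted both ways so AC50 may mark signal gain or loss versus DMSO.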 The conditions noted are these: primary human bronchial epithelial cells. In short, it runs like this: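 Primary human bronchial epithelium; chemical dosing, 24 h; 10% TCA fix, 0.1% SRB stain, A560; bidirectional fit vs DMSO baseline.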
Read-out in assay [8]: Thrombomodulin, THBD (gene 7056)
Put plainly: BSK_3C_Thrombomodulin: BioMAP Diversity Plus: 3C Assay for Thrombomodulin Biomarker Activity (AID 2283029). The conditions noted are these: primary human endothelial cells (HUVEC); actives raise or lower the signal. In short, it runs like this: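 Primary human umbilical vein endothelial cells (3C system) were exposed to chemical for 24 h, then thrombomodulin levels were measured by ELISA. Activity was fitted bidirectionally against the DMSO negative control as baseline.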

Read-out in assay [9]: Urokinase-type plasminogen activator receptor (uPAR), PLAUR (gene 5329)
In words: BSK_4H_uPAR: BioMAP Diversity Plus: 4H Assay for Urokinase-type plasminogen activator receptor (uPAR) Biomarker Activity (AID 2283030). The conditions noted are these: primary human endothelial cells (HUVEC); actives raise or lower the signal. In short, it runs like this:
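HUVEC, 24 h post-dose; uPAR by ELISA; bidirectional fit vs DMSO baseline.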

Read-out in assay [10]: Vascular endothelial growth factor receptor 2 (Homo sapiens) (UniProt P35968)
Put plainly: BSK_4H_VEGFRII: BioMAP Diversity Plus: 4H Assay for Vascular endothelial growth factor receptor 2 (VEGFR2) Biomarker Activity (AID 2283031).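 For AC50: cell-surface VEGFR2 protein level quantified by ELISA.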 Conditions: primary human endothelial cells (HUVEC); actives raise or lower the signal. In short, it runs like this: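 HUVEC (human primary), 4H system; 24 h post-dose; VEGFRII by ELISA; bidirectional curve fit vs DMSO baseline; gain or loss of signal scored.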

human Vitamin D Receptor (VDR), VDR (gene 7421), sequence (P11473 whole entry, looked up, the tested form may be a part): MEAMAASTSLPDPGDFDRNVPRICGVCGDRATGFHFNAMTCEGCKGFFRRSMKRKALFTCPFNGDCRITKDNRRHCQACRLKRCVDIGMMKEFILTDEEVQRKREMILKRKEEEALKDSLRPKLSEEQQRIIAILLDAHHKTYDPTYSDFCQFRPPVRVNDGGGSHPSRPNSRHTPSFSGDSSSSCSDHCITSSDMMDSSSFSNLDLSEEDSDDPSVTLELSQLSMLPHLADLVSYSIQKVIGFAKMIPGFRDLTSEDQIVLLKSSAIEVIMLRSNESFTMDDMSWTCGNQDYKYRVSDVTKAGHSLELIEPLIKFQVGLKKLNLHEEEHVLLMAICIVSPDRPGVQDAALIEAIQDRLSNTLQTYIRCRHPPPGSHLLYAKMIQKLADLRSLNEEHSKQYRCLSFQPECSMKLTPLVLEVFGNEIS

Consider `CCc1ccc(CCOc2ccc(CC3SC(=O)NC3=O)cc2)nc1` (stereo not given), for which the call in assay [1], in [2], in assay [3], in [4], in assay [5] and in assay [6] was inactive. Also, the outcome in assay [7], in assay [8], in assay [9] and in assay [10] was inactive.
On to `Oc1cccc(O)c1`, for which the call in assay [1], in [2], in [3], in assay [4], in [5] and in assay [6] was inactive. The result in assay [7], in [8], in assay [9] and in assay [10] was inactive.
As to `O=C1OC2(c3ccccc31)c1cc(Br)c(O)c(Br)c1Oc1c2cc(Br)c(O)c1Br`, in assay [1], the molecule was called inactive.
On to `NC(=O)N1C(=O)C(C(=O)c2cc(Cl)cs2)c2cc(F)c(Cl)cc21` (stereo not given), for which the molecule was classed as inactive in [1], in [8] and in [10]. For the same molecule, the AC50 in assay [2] was 14 µM (active); in assay [3], 2.77 µM (active); in assay [4] it was 37.5 µM (active); in [5], 11.4 µM (active); in [6], 15.2 µM (active); in assay [7], 9.99 µM (active). Also, in assay [9], the AC50 is 12.7 µM (active).
With `OC1CCCCC1`, the call in assay [1], in assay [2], in [3], in assay [4], in [5] and in [6] was inactive. The outcome in assay [7], in [8], in [9] and in [10] was inactive.
On to `CC(O)CO` (stereo not given), for which the outcome in assay [1], in [2], in [3], in [4], in assay [5] and in assay [6] was inactive. The result in [7], in [8], in assay [9] and in [10] was inactive.
For `CCCOC(=O)c1ccc(O)cc1`, the molecule was called inactive in [1], in [2], in assay [3], in assay [4], in [5] and in [7]. Besides, the result in assay [8], in [9] and in assay [10] was inactive.
Regarding `CCC(C)(C)C1CCC(O)CC1` (stereo not given), the result in assay [1], in assay [2], in assay [3], in assay [4], in assay [5] and in [6] was inactive. Also, the outcome in assay [7], in assay [8], in assay [9] and in assay [10] was inactive.
With `Cc1oc(-c2ccccc2)nc1CCOc1ccc(C[C@H](Nc2ccccc2C(=O)c2ccccc2)C(=O)O)cc1`, the outcome in [1], in assay [3], in assay [8] and in assay [10] was inactive. Moreover, the AC50 is 14.9 µM (active) in assay [2]; 37.5 µM (active) in assay [4]; 32.9 µM (active) in assay [5]; 5.13 µM (active) in assay [7]; 15.6 µM (active) in [9].
Regarding `CCCCCCC(=O)O`, the call in assay [1], in assay [2], in assay [3], in assay [4], in assay [5] and in [7] was inactive. The outcome in [8], in assay [9] and in assay [10] was inactive.
Consider `CC(O)C(=O)O` (stereo not given), for which the call in assay [1] was inactive.
Take `c1ccc2c(c1)Cc1ccccc1-2`: the outcome in assay [1], in assay [2], in assay [3], in [4], in assay [5] and in assay [7] was inactive. For the same molecule, the outcome in assay [8], in [9] and in assay [10] was inactive.
Take `CC(C)(C)CC(C)(C)c1ccc(O)c(-n2nc3ccccc3n2)c1`: the outcome in assay [1], in [2], in assay [3], in [4], in assay [5] and in [6] was inactive. The result in [7], in assay [8], in assay [9] and in [10] was inactive.
As to `CCN(CC)CCNc1ccc(CNC=O)c2sc3ccc(OC)cc3c(=O)c12`, the AC50 in [1] is 1.47 µM (active); in assay [2], 17.7 µM (active); in assay [3], 20 µM (active); in assay [4], 14.4 µM (active); in [5], 14.3 µM (active); in assay [9], 9.57 µM (active). Also, the AC50 in assay [10] is 20 µM (active). Also, the result in [7] and in [8] was inactive.
`OCCC(F)(F)C(F)(F)C(F)(F)C(F)(F)C(F)(F)C(F)(F)C(F)(F)C(F)(F)F`: the AC50 in assay [1] was 100 µM (active); in assay [2] it was 29.1 µM (active) and 19 µM (active); in [3], 48 µM (active); in assay [5], 14.5 µM (active) and 13.5 µM (active); in assay [7], 22.8 µM (active) and 20 µM (active); in assay [9], 39.7 µM (active) and 27.8 µM (active). In assay [10], the concentration at half-maximal activity (AC50) was 47.9 µM (active) and 20.6 µM (active). Also, the outcome in assay [1], in assay [2], in assay [3], in [4], in assay [5] and in assay [7] was inactive. Moreover, the result in assay [8], in [9] and in [10] was inactive.
Take `Cc1ccc(S(=O)(=O)O)c(C)c1`: in assay [1], the call was inactive.
The same measure, in the same setting: as for `CCCCC[C@H](O)CC(=O)CCc1ccc(O)c(OC)c1`, the entry is “inactive”.
For `CCC(=C(c1ccc(O)cc1)c1ccc(OCCN(C)C)cc1)c1ccccc1`, the AC50 in [1] was 11.6 µM (active); in [2] it was 9.01 µM (active); in assay [3] it was 12.2 µM (active); in assay [4] it was 6.97 µM (active); in assay [5], 6.16 µM (active); in [7], 9.32 µM (active). Besides, the AC50 in assay [8] was 12.8 µM (active); in [9] it was 7.41 µM (active). The outcome in assay [1] and in [10] was inactive.
Turning to `NC(=O)N(O)[C@@H]1C=C[C@H](Oc2cccc(Oc3ccc(F)cc3)c2)C1`, the outcome in assay [1], in [3], in assay [4], in assay [5], in assay [6] and in [7] was inactive. Also, the result in assay [8], in [9] and in [10] was inactive. In assay [2], the AC50 was 9.5 µM (active).
